“And” between values parts separate entries of the source, which are not always exact repeats. Equal entries are not always repeated. Results filed as inconclusive are left out. The source made the active and inactive calls. Calls come from the whole dose curve; as a rule, active = well fitted inhibition curve with a large enough effect; inconclusive = small, poorly fitted or top-dose-only effect; inactive = flat fitted curve, though single readings scatter.
Key:
[1] = tested on: N140; assay: qHTS profiling for inhibitors of Plasmodium falciparum proliferation (AID 504749); note: potency is the fitted concentration of half-maximal effect; details: P. falciparum in erythrocytes, SYBR Green DNA, 72 h; series mostly up to 28.7 µM
Outline: (§1)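 In a 72 h erythrocytic culture (37 C, humidified, 5% CO2) at 2.5% hematocrit and 0.3% starting parasitemia, compounds were tested; SYBR Green I in detergent lysis buffer stained parasite DNA overnight.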

[2] = tested on: P93_24; assay: as above; details: P. falciparum in erythrocytes, SYBR Green DNA, 72 h; series mostly up to 28.7 µM
Outline: as §1

[3] = tested on: P94_40; assay: as above; details: P. falciparum in erythrocytes, SYBR Green DNA, 72 h; series mostly up to 28.7 µM
Outline: as §1

[4] = tested on: PAD; assay: as above; details: P. falciparum in erythrocytes, SYBR Green DNA, 72 h; series mostly up to 28.7 µM
Outline: as §1

[5] = tested on: PC15; assay: as above; details: P. falciparum in erythrocytes, SYBR Green DNA, 72 h; series mostly up to 28.7 µM
Outline: as §1

[6] = tested on: PC26; assay: as above; details: P. falciparum in erythrocytes, SYBR Green DNA, 72 h; series mostly up to 28.7 µM
Outline: as §1

[7] = tested on: PC49; assay: as above; details: P. falciparum in erythrocytes, SYBR Green DNA, 72 h; series mostly up to 28.7 µM
Outline: as §1

[8] = tested on: SC27B; assay: as above; details: P. falciparum in erythrocytes, SYBR Green DNA, 72 h; series mostly up to 28.7 µM
Outline: as §1

[9] = tested on: TAB109; assay: as above; details: P. falciparum in erythrocytes, SYBR Green DNA, 72 h; series mostly up to 28.7 µM
Outline: as §1

[10] = tested on: TAB113; assay: as above; details: P. falciparum in erythrocytes, SYBR Green DNA, 72 h; series mostly up to 28.7 µM
Outline: as §1

[11] = tested on: TAB165; assay: as above; details: P. falciparum in erythrocytes, SYBR Green DNA, 72 h; series mostly up to 28.7 µM
Outline: as §1

[12] = tested on: W2; assay: as above; details: P. falciparum in erythrocytes, SYBR Green DNA, 72 h; series mostly up to 28.7 µM
Outline: as §1

[13] = tested on: CRL-7250; assay: Cytotoxic Profiling of Annotated Libraries Using Quantitative High-Throughput Screening (AID 1296008); details: Five cell lines viability, CellTiter-Glo ATP luminescence, 48-72 h; max response: hits give low values; note: potency is the fitted concentration of half-maximal effect; for max response: % is set by controls: 0 for no effect and ±100 for the full control effect
Outline: (§2)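 Cytotoxicity was measured as CellTiter-Glo ATP luminescence, read after 10 min at room temperature. Compound treatment of the cells lasted 48 or 72 hr at 37 degrees Celsius in a qHTS format.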

[14] = tested on: HEK293; assay: as above; details: Five cell lines viability, CellTiter-Glo ATP luminescence, 48-72 h; max response: hits give low values
Outline: as §2

[15] = tested on: HaCat; assay: as above; details: Five cell lines viability, CellTiter-Glo ATP luminescence, 48-72 h; max response: hits give low values
Outline: as §2

[16] = tested on: KB-3-1; assay: as above; details: Five cell lines viability, CellTiter-Glo ATP luminescence, 48-72 h; max response: hits give low values
Outline: as §2

[17] = tested on: NIH3T3; assay: as above; details: Five cell lines viability, CellTiter-Glo ATP luminescence, 48-72 h; max response: hits give low values
Outline: as §2

[18] = tested on: HEK293T; assay: qHTS assay to identify novel small-molecules to repurpose for Merkel cell carcinoma treatment (AID 1296009); details: MCC and control cell lines, CellTiter-Glo viability, 72 h; at 44.8 µM (top of the series)
Outline: (§3)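 Cell viability measured by CellTiter-Glo following 72 hr compound treatment at 37 degree celsius, with NPC and MIPE libraries tested in 8- and 11-point concentration series.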

[19] = tested on: HACAT; assay: as above; details: MCC and control cell lines, CellTiter-Glo viability, 72 h; at 44.8 µM (top of the series) unless noted
Outline: as §3

[20] = tested on: CRL-7250; assay: as above; details: MCC and control cell lines, CellTiter-Glo viability, 72 h; series mostly up to 44.8 µM
Outline: as §3
Note: nearly all actives have a fitted effect of over 60% in size.

CCOP(=S)(OCC)Oc1cc(C)nc(C(C)C)n1
inactive: Potency [1] | Potency [2] | Potency [3] | Potency [4] | Potency [5] | Potency [6] | Potency [7] | Potency [8] | Potency [9] | Potency [10] | Potency [11] | Potency [12] | max response [13] 1.07% | outcome [14] | max response [15] 0.572% | max response [16] 7.03% | max response [17] -12% | outcome [18]

OCCOc1ccccc1
inactive: Potency [1] | Potency [2] | Potency [3] | Potency [4] | Potency [5] | Potency [6] | Potency [7] | Potency [8] | Potency [9] | Potency [10] | Potency [11] | Potency [12] | max response [13] 3.79% | max response [14] 1.79% | outcome [15] | max response [16] 1.69% and -18.4% | max response [17] 0.364% | outcome [19]

NN=C(N)N
inactive: Potency [1] | Potency [2] | Potency [3] | Potency [4] | Potency [5] | Potency [6] | Potency [7] | Potency [8] | Potency [9] | Potency [10] | Potency [11] | Potency [12] | outcome [13] | max response [14] -4.43% | max response [15] -1.38% | max response [16] 8.75% | max response [17] -4.47% | outcome [20]

CN1C[C@H](CNC(=O)OCc2ccccc2)C[C@@H]2c3cccc4c3c(cn4C)C[C@H]21
inactive: Potency [7] | max response [15] -40.8% | max response [16] -8.28%
active: Potency [1] 12.6 µM | Potency [2] 5.01 µM | Potency [3] 6.31 µM | Potency [6] 13.5 µM | Potency [9] 5.62 µM | Potency [10] 12.6 µM | Potency [11] 10 µM | Potency [12] 4.78 µM

C[C@@H]1[C@@H](CC(C[C@H]2O[C@@H]3O[C@]4(C)CC[C@@H]5[C@H](C)CC[C@@H]([C@H]2C)[C@@]35OO4)C[S+](=O)([O-])c2ccc(COC(=O)N(C)C)cc2)O[C@@H]2O[C@]3(C)CC[C@H]4[C@H](C)CC[C@@H]1[C@@]24OO3 (some centres undefined)
active: Potency [16] 1.32 µM

CCCN1CCC[C@@H]2Cc3[nH]ncc3C[C@H]21
inactive: Potency [6] | Potency [12] | max response [13] 4.64% | max response [14] -0.855% | max response [16] -4.95% | outcome [17]

C[C@]12C/C(=C/O)C(=O)C[C@@H]1CC[C@@H]1[C@@H]2CC[C@@]2(C)[C@H]1CC[C@]2(C)O
inactive: Potency [1] | Potency [2] | Potency [3] | Potency [5] | Potency [6] | Potency [7] | Potency [8] | Potency [9] | Potency [10] | Potency [11] | max response [14] -8.16% | outcome [15] | max response [16] -12.7% | max response [17] 1.95% | outcome [19]

C[C@@H](NCCCc1cccc(C(F)(F)F)c1)c1cccc2ccccc12
inactive: outcome [20]

CN(N=O)C(=O)N[C@@H]1[C@@H](O)[C@H](O)[C@@H](CO)O[C@@H]1O
inactive: outcome [20]

CNC(=O)N1N=C(c2ccc(N)cc2)c2cc3c(cc2CC1C)OCO3 (centres undefined)
inactive: max response [15] -13.3% and -0.52% | max response [17] -39.3%
active: Potency [14] 23.1 µM

CC(O)(CS(=O)(=O)c1ccc(F)cc1)C(=O)Nc1ccc(C#N)c(C(F)(F)F)c1 (centres undefined)
inactive: outcome [13] | outcome [15] | max response [16] 4.8% and -10.6% | max response [17] 2.23% | outcome [17] | outcome [20] | outcome [19]

O=NN(CCCl)C(=O)NC1CCCCC1
inactive: outcome [20]

Cn1ccc2cc3c(cc21)CCN3C(=O)Nc1cccnc1
inactive: outcome [20] inactive [at 17.4 µM]

O=C1CCC(N2C(=O)c3ccccc3C2=O)C(=O)N1 (centres undefined)
inactive: outcome [20]

COC[C@@H](NC(C)=O)C(=O)NCc1ccccc1
inactive: max response [14] -4.08% | outcome [15] | max response [16] 8.88% | max response [17] 2.94% | outcome [19]

CCC1(C2=NCCN2)Cc2ccccc2O1 (centres undefined)
active: Potency [1] 12.6 µM | Potency [3] 12.6 µM | Potency [11] 11.2 µM | Potency [12] 3.79 µM
inactive: Potency [4] | Potency [5] | Potency [6] | Potency [7] | max response [13] -2.42% | max response [14] 2.14% | max response [17] -1.86%

COc1ccccc1N1CCNCC1
inactive: Potency [1] | Potency [2] | Potency [3] | Potency [4] | Potency [5] | Potency [6] | Potency [7] | Potency [8] | Potency [9] | Potency [10] | Potency [11] | Potency [12] | outcome [14] | outcome [15] | max response [16] -11% | max response [17] -4.83% | outcome [19] | outcome [18]

Cc1ccc(S(=O)(=O)N[C@@H](CCCCN)C(=O)CCl)cc1
active: Potency [2] 10 µM | Potency [3] 11.2 µM | Potency [4] 12.6 µM | Potency [9] 11.2 µM
inactive: Potency [5] | Potency [6] | max response [13] 3.77% | outcome [15] | max response [16] 32.5% | outcome [17] | outcome [19]

NCCCC(O)(P(=O)(O)O)P(=O)(O)O
inactive: outcome [20]

C=C1C[C@@H]2[C@H](CC[C@]3(C)C(=O)CC[C@@H]23)[C@@]2(C)C=CC(=O)C=C12
inactive: max response [16] -16.4%

CCOC(=O)C1(c2ccccc2)CCN(CCC(C#N)(c2ccccc2)c2ccccc2)CC1
inactive: max response [15] -18.2% | max response [16] -29% | max response [17] -8.7%
active: Potency [1] 3.55 µM | Potency [2] 3.55 µM | Potency [3] 3.16 µM | Potency [4] 2.51 µM | Potency [5] 12.6 µM | Potency [6] 6.75 µM | Potency [8] 2.82 µM | Potency [9] 3.16 µM | Potency [10] 2.24 µM | Potency [11] 2.51 µM | Potency [12] 4.78 µM | Potency [14] 7.5 µM
